Source: PubChem (National Center for Advancing Translational Sciences (NCATS))
This is a sample that favours compounds with a hit; in the whole collection about 9% have one here.
Lamin A splicing: changes lamin A minigene splicing in HeLa cells. HeLa LMNA splicing GFP/RFP minigene ratio, 48 h. Potency, µM (series often up to 46.1 µM), actives largely listed as inhibitors. actives 0.01% (n = 200,000). AID 1487; active means well fitted inhibition curve with a large enough effect in the signal ratio, with a control signal flat, not every such curve was filed as active; inconclusive means small, poorly fitted or top-dose-only effect, or effect the other way, or a change in a side signal; the % refers to the signal ratio
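Read-out is the ratio of GFP to DsRed2 object intensity, acquired by 488 nm laser-scanning cytometry on HeLa lamin A-EGFP minigene reporter cells. Compound incubation 48 hrs at 37 °C in Opti-MEM with 2% FBS; DMSO 0.5% final.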
ALDH1A1 block: ALDH1A1 (human) enzyme inhibition; Purified ALDH1A1, NADH fluorescence, propionaldehyde substrate; Potency, µM (doses to about 75.3 µM), most hits filed as inhibitors; actives 7.3% (n = 220,000); P00352; active means well fitted inhibition curve with a large enough effect, not every such curve was filed as active; inconclusive means small, poorly fitted or top-dose-only effect, or another doubt; inactive means no such curve, though single readings can be large or run the other way
Target sequence (P00352 whole entry, looked up): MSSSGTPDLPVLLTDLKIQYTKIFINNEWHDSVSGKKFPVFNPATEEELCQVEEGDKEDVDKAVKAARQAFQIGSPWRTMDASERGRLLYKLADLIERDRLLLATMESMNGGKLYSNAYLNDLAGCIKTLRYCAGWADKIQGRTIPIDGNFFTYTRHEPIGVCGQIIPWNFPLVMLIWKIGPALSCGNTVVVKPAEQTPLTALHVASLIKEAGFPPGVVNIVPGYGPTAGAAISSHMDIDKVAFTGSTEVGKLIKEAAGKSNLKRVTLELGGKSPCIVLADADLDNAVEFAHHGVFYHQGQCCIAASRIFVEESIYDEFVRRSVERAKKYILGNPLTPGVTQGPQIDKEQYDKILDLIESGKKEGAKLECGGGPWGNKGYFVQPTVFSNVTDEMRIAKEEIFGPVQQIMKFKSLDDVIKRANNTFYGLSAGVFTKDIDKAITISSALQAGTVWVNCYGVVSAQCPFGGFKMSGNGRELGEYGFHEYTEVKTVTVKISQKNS
KinaseGlo FLuc: counter-screen: inhibitors of Kinase-Glo firefly luciferase. actives 0.28% (n = 200,000). AID 1379. Potency, µM (doses to about 38.3 µM), actives largely listed as inhibitors. Kinase-Glo luciferase, ATP luminescence, 8 min. Q27757; further: nearly all actives have a fitted effect of over 60% in size
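Inhibition of Kinase-Glo luciferase light generation was assessed at 10 uM ATP in pH 7.2 imidazole buffer, with luminescence measured after eight minutes at ambient temperature.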
HPGD inh: HPGD (human) dehydrogenase inhibition; P15428; purified HPGD, NADH fluorescence kinetic, PGE2 substrate; Potency, µM, usual class: inhibitors; actives 4.3% (n = 150,000); AID 894; active means well fitted inhibition curve with a large enough effect, not every such curve was filed as active; inconclusive means small, poorly fitted or top-dose-only effect, or another doubt; inactive means no such curve, though single readings can be large or run the other way
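20 nM HPGD preincubated 15 min at room temperature with compound in 50 mM Tris-HCl pH 8, 0.01% Tween 20. Started with 1 mM NAD+ and 30 uM prostaglandin E2; NADH fluorescence (360/450 nm) read 5 times over 30-s intervals, last minus first.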
HTT cytoprotect: cytoprotection in Huntington HTT-Q103 PC12 cell model. PC12 HTT-Q103 induced, cytoprotection, ATP luminescence, 40 h. Potency, µM (highest dose often 56.4 µM), usual class: activators. actives 0.14% (n = 230,000); further: nearly all actives have a fitted effect of over 45% in size
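ATP quantification (ATPlite) reports survival of PC12 cells in which tebufenozide, 100 nM final, switches on Htt exon 1 with 103 glutamines linked to GFP; compounds are titrated.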
HTT aggregate: inhibitors of mutant huntingtin aggregate formation in PC12 cells. actives 1.1% (n = 220,000). PC12 HttQ103-GFP aggregates, Acumen cytometry, 40 h. Potency, µM (highest dose often 46.1 µM), usual class: inhibitors. AID 1688; further: nearly all actives have a fitted effect of over 60% in size
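Huntingtin Q103 exon 1–GFP aggregates in induced PC12 cells (100 nM tebufenozide) were quantified by cytometry from lysates, with compounds dosed in titration.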
Of the large screens only hits and unclear results are named; the others gave an inactive call. Unless noted, the call rests on the fitted dose curve; in most records, active means well fitted curve in the direction sought with a large enough effect; inconclusive means small, poorly fitted or top-dose-only effect, or another doubt; inactive means no such curve, though single readings can be large; an effect the other way counts as inactive or inconclusive.

COCCNC(C)C(=O)C12CC3CC(CC(C3)C1)C2 (configuration not stated)	none
COc1ccc2c(=O)c3c(=O)n(-c4ccccc4)c(-c4ccc(C)cc4)nc3oc2c1	none (no result: Lamin A splicing, KinaseGlo FLuc, HPGD inh)
O=C(Oc1oc(-c2ccco2)nc1C=Nc1ccccc1)c1ccoc1	ALDH1A1 block inconclusive, HPGD inh 5µM
COc1ccc(S(=O)(=O)N2CCN(C(=O)CCC3CCCC3)CC2)cc1	none
CCN(CC)c1ccc(C(=O)N/N=C/c2ccccc2OC(F)F)cc1	Lamin A splicing inconclusive, HTT aggregate 10µM (no result: HPGD inh)
CCOC(=O)CNNC(=O)Nc1ccc(Cl)c(Cl)c1	none (no result: HTT cytoprotect)
CCOC(=O)c1ccc(Cl)c(NC(=O)c2ccc(-c3ccccc3)cc2)c1	none
N#Cc1cc2c(nc1SCc1cccnc1)CCCC2	Lamin A splicing inconclusive, ALDH1A1 block inconclusive, HPGD inh 12.6µM
O=C(NCc1cccnc1)C1CCN(c2ccc(S(=O)(=O)N3CCOCC3)cc2Cl)CC1	none (no result: HPGD inh)
CCCc1cc(=O)[nH]c(SCc2nc3ccc([N+](=O)[O-])cc3[nH]2)n1	Lamin A splicing inconclusive, HPGD inh 18µM
CCCOc1ccc2c(=O)c(N3C(=O)c4ccccc4C3=O)c(C)oc2c1	none
CN(C)CCCN(C(=O)CCc1ccccc1)c1nc2c(F)cccc2s1	Lamin A splicing inconclusive
CCCc1cc(=O)[nH]c(SCc2cc(Cl)ccc2OC(F)F)n1	HPGD inh 14µM, HTT cytoprotect inconclusive
Cc1cc([N+](=O)[O-])c2c(c1C)C1C=CCC1C(c1ccccn1)N2 (configuration not stated)	ALDH1A1 block 8.9µM (no result: HPGD inh)
CN(C)Cc1ccccc1-c1nc(N(C)C)c2ccccc2n1	Lamin A splicing inconclusive (no result: KinaseGlo FLuc, HPGD inh, HTT aggregate)
COc1ccc(C2CC(O)(c3ccccc3)Oc3cc(OC)cc(OC)c32)cc1 (configuration not stated)	none (no result: Lamin A splicing, ALDH1A1 block, KinaseGlo FLuc, HPGD inh)
Cc1cccc(N(Cc2cc3ccccc3[nH]c2=O)S(C)(=O)=O)c1	ALDH1A1 block 24µM (no result: Lamin A splicing, KinaseGlo FLuc, HPGD inh)
COc1ccc(-c2noc(CSc3nc(N)c(-c4ccccc4)c(=O)[nH]3)n2)cc1OC	ALDH1A1 block inconclusive, HPGD inh 16µM
O=C(/C=C/c1ccco1)N1CCc2ccccc21	ALDH1A1 block inconclusive, KinaseGlo FLuc 10µM, HTT aggregate inconclusive (no result: HPGD inh)
CC1CCN(C(=O)c2ccc(N(C)S(C)(=O)=O)cc2)CC1	HPGD inh 14µM
CCSc1ccccc1C(=O)N=C1NC(=O)CC2C(=O)NCCN12 (configuration not stated)	none (no result: Lamin A splicing, HPGD inh)
Cc1nc(CCNC(=O)c2cc(COc3ccc(F)cc3Cl)on2)sc1C	none (no result: Lamin A splicing, ALDH1A1 block, KinaseGlo FLuc, HPGD inh)
COCc1nnc(NC(=O)CCN2C(=O)c3ccccc3C2=O)s1	none
O=C(Cc1ccc(Cl)cc1)NCc1ccccc1Cl	none (no result: HPGD inh)
COc1ccc(-c2c(C)nn(-c3ccccc3)c2N)cc1	HPGD inh 20µM
CC(=O)C1=C(O)C(=O)N(CCc2c[nH]c3ccccc23)C1c1ccc(O)cc1 (configuration not stated)	none
NC(N)=N/N=C/c1ccccc1OC(F)F	none (no result: HPGD inh)
CCOC(=O)c1ccc(NC(=O)N2CCN(S(C)(=O)=O)CC2)cc1	none
CN(C)c1cccc(NC(=O)Cc2ccc(F)cc2)c1	Lamin A splicing inconclusive, ALDH1A1 block 14µM
CC(C)NC(=O)c1onc(CSc2ccc(C(C)C)cc2)c1C(=O)O	Lamin A splicing inconclusive, ALDH1A1 block inconclusive, HPGD inh 22.4µM, HTT aggregate inconclusive
Cc1ccc(COc2ccccc2C(=S)N2CCCC2)cc1	ALDH1A1 block 25µM (no result: HPGD inh, HTT cytoprotect)
CC(=O)c1ccc(NC(=O)CCSCCC(=O)Nc2ccc(C(C)=O)cc2)cc1	ALDH1A1 block 40µM
CCOc1ccc(NC(=O)CN2CCN(CC(=O)c3ccc(OC)c(OC)c3)CC2)cc1	ALDH1A1 block 7.1µM
CC1CC(=O)N(c2ccc(NCc3ccc(Cl)cc3)c([N+](=O)[O-])c2)C1=O (configuration not stated)	Lamin A splicing inconclusive, ALDH1A1 block inconclusive
Nc1ccc(Nc2ccccc2N)cc1	HPGD inh inconclusive
COc1ccc2c(c1)CCc1c(C(=O)N3CCCc4ccccc43)noc1-2	Lamin A splicing inconclusive, ALDH1A1 block 4.5µM
Cc1nc(SCc2ccc(Cl)c(Cl)c2)ncc1C(=O)O	HTT aggregate inconclusive (no result: Lamin A splicing, HPGD inh, HTT cytoprotect)
